# According to publication PMC11006913:
# Positions count from the first letter of the chain named.
# Legend:
# Assay in all cases: PBM; 200 nM protein, PBS
# Conditions in all cases: dsDNA, one strand shown
# [1] = target: CRX (Homo sapiens, UniProt O43186 26-111)
# [2] = target: T1, SIX6 (Homo sapiens, UniProt O95475 114-200, L167I)
# T1 sequence: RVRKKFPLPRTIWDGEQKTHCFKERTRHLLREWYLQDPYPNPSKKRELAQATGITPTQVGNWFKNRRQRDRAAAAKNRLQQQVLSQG
# [3] = target: T2, SIX6 (Homo sapiens, UniProt O95475 114-200, L143V)
# T2 sequence: T1 sequence with L30V, I54L
# [4] = target: T3, SIX6 (Homo sapiens, UniProt O95475 114-200, H141N)
# T3 sequence: T1 sequence with H28N, I54L
# [5] = target: T4, SIX6 (Homo sapiens, UniProt O95475 114-200, T165P)
# T4 sequence: T1 sequence with T52P, I54L
# [6] = target: T5, SIX6 (Homo sapiens, UniProt O95475 114-200, L167M)
# T5 sequence: T1 sequence with I54M
# [7] = target: T6, SIX6 (Homo sapiens, UniProt O95475 114-200, L143M)
# T6 sequence: T1 sequence with L30M, I54L
# [8] = target: T7, SIX6 (Homo sapiens, UniProt O95475 114-200, L143I)
# T7 sequence: T1 sequence with L30I, I54L
# [9] = target: T8, SIX6 (Homo sapiens, UniProt O95475 114-200, T165G)
# T8 sequence: T1 sequence with T52G, I54L
# [10] = target: T9, SIX6 (Homo sapiens, UniProt O95475 114-200, T139Q)
# T9 sequence: T1 sequence with T26Q, I54L
# [11] = target: CRX (Homo sapiens, UniProt O43186 26-111, E42D)
# [12] = target: T10, SIX6 (Homo sapiens, UniProt O95475 114-200, T165A)
# T10 sequence: T1 sequence with T52A, I54L
# [13] = target: T11, SIX6 (Homo sapiens, UniProt O95475 114-200, L167V)
# T11 sequence: T1 sequence with I54V
# [14] = target: T12, SIX6 (Homo sapiens, UniProt O95475 114-200)
# T12 sequence: T1 sequence with I54L
# [15] = target: T13, SIX6 (Homo sapiens, UniProt O95475 114-200, T165I)
# T13 sequence: T1 sequence with T52I, I54L
# [16] = target: CRX (Homo sapiens, UniProt O43186 26-111, R41L)
# [17] = target: T14, NKX2-4 (Homo sapiens, UniProt Q9H2Z4 175-261, P217L)
# T14 sequence: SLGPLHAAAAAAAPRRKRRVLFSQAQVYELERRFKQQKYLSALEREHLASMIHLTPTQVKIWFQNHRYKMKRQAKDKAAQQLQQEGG
# [18] = target: HOXC10 (Homo sapiens, UniProt Q9NYD6 254-340)
# [19] = target: T15, NKX2-4 (Homo sapiens, UniProt Q9H2Z4 175-261)
# T15 sequence: T14 sequence with L43P
# [20] = target: HOXA2 (Homo sapiens, UniProt O43364 129-215, R185T)
# [21] = target: PITX2 (Homo sapiens, UniProt Q99697 72-157)
# [22] = target: HOXA2 (Homo sapiens, UniProt O43364 129-215, R185K)
# [23] = target: HOXC10 (Homo sapiens, UniProt Q9NYD6 254-340, K271E)
# [24] = target: T16, NKX2-4 (Homo sapiens, UniProt Q9H2Z4 175-261, R246Q)
# T16 sequence: T14 sequence with L43P, R72Q
# [25] = target: HOXA2 (Homo sapiens, UniProt O43364 129-215, Y150S)
# [26] = target: NKX3-2 (Homo sapiens, UniProt P78367 192-278, P234S)
# [27] = target: HOXA2 (Homo sapiens, UniProt O43364 129-215)
# [28] = target: NKX3-2 (Homo sapiens, UniProt P78367 192-278)
# [29] = target: ALX4 (Homo sapiens, UniProt Q9H161 200-286)
# [30] = target: T17, PAX4 (Homo sapiens, UniProt O43316 9-242, R200K)
# T17 sequence: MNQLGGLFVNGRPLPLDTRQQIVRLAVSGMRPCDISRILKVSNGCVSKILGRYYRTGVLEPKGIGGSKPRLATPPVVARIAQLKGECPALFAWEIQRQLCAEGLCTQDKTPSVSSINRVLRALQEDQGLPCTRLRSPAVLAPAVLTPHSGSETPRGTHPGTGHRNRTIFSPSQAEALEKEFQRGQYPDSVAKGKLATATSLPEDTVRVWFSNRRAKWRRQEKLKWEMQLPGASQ
# [31] = target: T18, PAX4 (Homo sapiens, UniProt O43316 9-242)
# T18 sequence: T17 sequence with K192R
# [32] = target: ALX4 (Homo sapiens, UniProt Q9H161 200-286, Q225E)
# [33] = target: ALX3 (Homo sapiens, UniProt O95076 139-225, N203Q)
# [34] = target: T19, PAX4 (Homo sapiens, UniProt O43316 9-242, R200Q)
# T19 sequence: T17 sequence with K192Q
# [35] = target: T20, PAX4 (Homo sapiens, UniProt O43316 9-242, F177V)
# T20 sequence: T17 sequence with F169V, K192R
# [36] = target: ALX3 (Homo sapiens, UniProt O95076 139-225)
# [37] = target: T21, PAX4 (Homo sapiens, UniProt O43316 9-242, F177Y)
# T21 sequence: T17 sequence with F169Y, K192R
# [38] = target: ALX3 (Homo sapiens, UniProt O95076 139-225, L168Q)
# [39] = target: ALX3 (Homo sapiens, UniProt O95076 139-225, L168V)
# [40] = target: T22, PAX4 (Homo sapiens, UniProt O43316 9-242, R227W)
# T22 sequence: T17 sequence with K192R, R219W
# [41] = target: ALX3 (Homo sapiens, UniProt O95076 139-225, N203S)
# ALX3 (Homo sapiens, UniProt O95076 139-225, N203S), sequence (O95076 139-225 N203S): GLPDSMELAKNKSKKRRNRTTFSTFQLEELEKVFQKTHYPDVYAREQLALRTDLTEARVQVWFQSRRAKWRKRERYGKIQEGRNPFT
# CRX (Homo sapiens, UniProt O43186 26-111, E42D), sequence (O43186 26-111 E42D): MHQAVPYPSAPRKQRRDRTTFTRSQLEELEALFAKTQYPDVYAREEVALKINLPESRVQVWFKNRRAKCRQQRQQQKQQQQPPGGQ
# CRX (Homo sapiens, UniProt O43186 26-111, R41L), sequence (O43186 26-111 R41L): as the sequence (O43186 26-111 E42D) above, with R16L, D17E counted along it
# CRX (Homo sapiens, UniProt O43186 26-111), sequence (O43186 26-111): as the sequence (O43186 26-111 E42D) above, with D17E counted along it
# HOXA2 (Homo sapiens, UniProt O43364 129-215), sequence (O43364 129-215): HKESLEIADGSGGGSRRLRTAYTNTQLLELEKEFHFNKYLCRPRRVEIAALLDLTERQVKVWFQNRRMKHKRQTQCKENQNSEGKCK
# HOXA2 (Homo sapiens, UniProt O43364 129-215, Y150S), sequence (O43364 129-215 Y150S): as the sequence (O43364 129-215) above, with Y22S counted along it
# HOXA2 (Homo sapiens, UniProt O43364 129-215, R185T), sequence (O43364 129-215 R185T): as the sequence (O43364 129-215) above, with R57T counted along it
# HOXA2 (Homo sapiens, UniProt O43364 129-215, R185K), sequence (O43364 129-215 R185K): as the sequence (O43364 129-215) above, with R57K counted along it
# NKX3-2 (Homo sapiens, UniProt P78367 192-278, P234S), sequence (P78367 192-278 P234S): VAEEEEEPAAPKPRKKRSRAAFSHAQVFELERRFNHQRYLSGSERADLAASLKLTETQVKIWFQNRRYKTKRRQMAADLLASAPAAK
# ALX4 (Homo sapiens, UniProt Q9H161 200-286), sequence (Q9H161 200-286): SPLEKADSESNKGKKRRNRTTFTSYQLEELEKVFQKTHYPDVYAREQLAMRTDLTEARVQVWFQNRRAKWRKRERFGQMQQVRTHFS
# ALX3 (Homo sapiens, UniProt O95076 139-225), sequence (O95076 139-225): as the sequence (O95076 139-225 N203S) above, with S65N counted along it
# ALX4 (Homo sapiens, UniProt Q9H161 200-286, Q225E), sequence (Q9H161 200-286 Q225E): as the sequence (Q9H161 200-286) above, with Q26E counted along it
# HOXC10 (Homo sapiens, UniProt Q9NYD6 254-340, K271E), sequence (Q9NYD6 254-340 K271E): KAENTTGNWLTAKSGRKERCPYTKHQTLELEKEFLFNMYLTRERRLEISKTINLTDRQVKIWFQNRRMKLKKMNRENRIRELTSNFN
# ALX3 (Homo sapiens, UniProt O95076 139-225, L168Q), sequence (O95076 139-225 L168Q): as the sequence (O95076 139-225 N203S) above, with L30Q, S65N counted along it
# NKX3-2 (Homo sapiens, UniProt P78367 192-278), sequence (P78367 192-278): as the sequence (P78367 192-278 P234S) above, with S43P counted along it
# ALX3 (Homo sapiens, UniProt O95076 139-225, N203Q), sequence (O95076 139-225 N203Q): as the sequence (O95076 139-225 N203S) above, with S65Q counted along it
# ALX3 (Homo sapiens, UniProt O95076 139-225, L168V), sequence (O95076 139-225 L168V): as the sequence (O95076 139-225 N203S) above, with L30V, S65N counted along it
# HOXC10 (Homo sapiens, UniProt Q9NYD6 254-340), sequence (Q9NYD6 254-340): as the sequence (Q9NYD6 254-340 K271E) above, with E18K counted along it
sequence,measurement,setting,value
ACGCAACG,binding signal,[1],"8.38 upbm affinity estimate (log intensity, higher = more binding, comparable within an allelic series)"
same,binding signal,[2],"9.07 upbm affinity estimate (log intensity, higher = more binding, comparable within an allelic series)"
same,binding signal,[3],"9.09 upbm affinity estimate (log intensity, higher = more binding, comparable within an allelic series)"
same,binding signal,[4],"9.09 upbm affinity estimate (log intensity, higher = more binding, comparable within an allelic series)"
same,binding signal,[5],"9.22 upbm affinity estimate (log intensity, higher = more binding, comparable within an allelic series)"
same,binding signal,[6],"9.12 upbm affinity estimate (log intensity, higher = more binding, comparable within an allelic series)"
same,binding signal,[7],"9.21 upbm affinity estimate (log intensity, higher = more binding, comparable within an allelic series)"
same,binding signal,[8],"9.08 upbm affinity estimate (log intensity, higher = more binding, comparable within an allelic series)"
same,binding signal,[9],"9.2 upbm affinity estimate (log intensity, higher = more binding, comparable within an allelic series)"
same,binding signal,[10],"9.17 upbm affinity estimate (log intensity, higher = more binding, comparable within an allelic series)"
same,binding signal,[11],"8.41 upbm affinity estimate (log intensity, higher = more binding, comparable within an allelic series)"
same,binding signal,[12],"9.14 upbm affinity estimate (log intensity, higher = more binding, comparable within an allelic series)"
same,binding signal,[13],"9.19 upbm affinity estimate (log intensity, higher = more binding, comparable within an allelic series)"
same,binding signal,[14],"9.12 upbm affinity estimate (log intensity, higher = more binding, comparable within an allelic series)"
same,binding signal,[15],"9.12 upbm affinity estimate (log intensity, higher = more binding, comparable within an allelic series)"
same,binding signal,[16],"8.43 upbm affinity estimate (log intensity, higher = more binding, comparable within an allelic series)"
GCCCGGGC,binding signal,[1],"8.05 upbm affinity estimate (log intensity, higher = more binding, comparable within an allelic series)"
same,binding signal,[17],"8.34 upbm affinity estimate (log intensity, higher = more binding, comparable within an allelic series)"
same,binding signal,[18],"9.84 upbm affinity estimate (log intensity, higher = more binding, comparable within an allelic series)"
same,binding signal,[19],"8.35 upbm affinity estimate (log intensity, higher = more binding, comparable within an allelic series)"
same,binding signal,[20],"6.98 upbm affinity estimate (log intensity, higher = more binding, comparable within an allelic series)"
same,binding signal,[11],"8.04 upbm affinity estimate (log intensity, higher = more binding, comparable within an allelic series)"
same,binding signal,[21],"8.05 upbm affinity estimate (log intensity, higher = more binding, comparable within an allelic series)"
same,binding signal,[22],"9.77 upbm affinity estimate (log intensity, higher = more binding, comparable within an allelic series)"
same,binding signal,[23],"10.1 upbm affinity estimate (log intensity, higher = more binding, comparable within an allelic series)"
same,binding signal,[24],"8.33 upbm affinity estimate (log intensity, higher = more binding, comparable within an allelic series)"
same,binding signal,[25],"10.4 upbm affinity estimate (log intensity, higher = more binding, comparable within an allelic series)"
same,binding signal,[26],"9.95 upbm affinity estimate (log intensity, higher = more binding, comparable within an allelic series)"
same,binding signal,[16],"8.04 upbm affinity estimate (log intensity, higher = more binding, comparable within an allelic series)"
same,binding signal,[27],"7.45 upbm affinity estimate (log intensity, higher = more binding, comparable within an allelic series)"
same,binding signal,[28],"9.83 upbm affinity estimate (log intensity, higher = more binding, comparable within an allelic series)"
GCAGCTGC,binding signal,[1],"8.45 upbm affinity estimate (log intensity, higher = more binding, comparable within an allelic series)"
same,binding signal,[2],"9.09 upbm affinity estimate (log intensity, higher = more binding, comparable within an allelic series)"
same,binding signal,[3],"9.05 upbm affinity estimate (log intensity, higher = more binding, comparable within an allelic series)"
same,binding signal,[29],"7.95 upbm affinity estimate (log intensity, higher = more binding, comparable within an allelic series)"
same,binding signal,[30],"8.99 upbm affinity estimate (log intensity, higher = more binding, comparable within an allelic series)"
same,binding signal,[4],"9.04 upbm affinity estimate (log intensity, higher = more binding, comparable within an allelic series)"
same,binding signal,[5],"9.02 upbm affinity estimate (log intensity, higher = more binding, comparable within an allelic series)"
same,binding signal,[31],"9.1 upbm affinity estimate (log intensity, higher = more binding, comparable within an allelic series)"
same,binding signal,[6],"9.06 upbm affinity estimate (log intensity, higher = more binding, comparable within an allelic series)"
same,binding signal,[7],"9.14 upbm affinity estimate (log intensity, higher = more binding, comparable within an allelic series)"
same,binding signal,[8],"9.05 upbm affinity estimate (log intensity, higher = more binding, comparable within an allelic series)"
same,binding signal,[32],"8.23 upbm affinity estimate (log intensity, higher = more binding, comparable within an allelic series)"
same,binding signal,[9],"9.04 upbm affinity estimate (log intensity, higher = more binding, comparable within an allelic series)"
same,binding signal,[20],"7.31 upbm affinity estimate (log intensity, higher = more binding, comparable within an allelic series)"
same,binding signal,[10],"9.1 upbm affinity estimate (log intensity, higher = more binding, comparable within an allelic series)"
same,binding signal,[11],"8.55 upbm affinity estimate (log intensity, higher = more binding, comparable within an allelic series)"
same,binding signal,[33],"7.82 upbm affinity estimate (log intensity, higher = more binding, comparable within an allelic series)"
same,binding signal,[12],"9.05 upbm affinity estimate (log intensity, higher = more binding, comparable within an allelic series)"
same,binding signal,[34],"9.09 upbm affinity estimate (log intensity, higher = more binding, comparable within an allelic series)"
same,binding signal,[22],"10.3 upbm affinity estimate (log intensity, higher = more binding, comparable within an allelic series)"
same,binding signal,[35],"9.27 upbm affinity estimate (log intensity, higher = more binding, comparable within an allelic series)"
same,binding signal,[13],"9.06 upbm affinity estimate (log intensity, higher = more binding, comparable within an allelic series)"
same,binding signal,[36],"7.63 upbm affinity estimate (log intensity, higher = more binding, comparable within an allelic series)"
same,binding signal,[37],"9.13 upbm affinity estimate (log intensity, higher = more binding, comparable within an allelic series)"
same,binding signal,[14],"9.1 upbm affinity estimate (log intensity, higher = more binding, comparable within an allelic series)"
same,binding signal,[38],"7.75 upbm affinity estimate (log intensity, higher = more binding, comparable within an allelic series)"
same,binding signal,[15],"9.05 upbm affinity estimate (log intensity, higher = more binding, comparable within an allelic series)"
same,binding signal,[39],"7.78 upbm affinity estimate (log intensity, higher = more binding, comparable within an allelic series)"
same,binding signal,[40],"9.34 upbm affinity estimate (log intensity, higher = more binding, comparable within an allelic series)"
same,binding signal,[25],"10.3 upbm affinity estimate (log intensity, higher = more binding, comparable within an allelic series)"
same,binding signal,[16],"8.5 upbm affinity estimate (log intensity, higher = more binding, comparable within an allelic series)"
same,binding signal,[41],"7.82 upbm affinity estimate (log intensity, higher = more binding, comparable within an allelic series)"
same,binding signal,[27],"7.36 upbm affinity estimate (log intensity, higher = more binding, comparable within an allelic series)"
